# In PubChem BioAssay AID633 (Emory University Molecular Libraries Screening Center, 2007):
# The whole screen tested about 86,000 compounds, of which about 1,100 (1.3%) were called active.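 Rule for the calls: active = compounds whose percent inhibition of the receptor-coactivator binding signal exceeds about 50% in the single-dose screen (limit read from the data); inactive = the rest.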 This excerpt belongs to a sample that is enriched for actives.
# Biological target: Estrogen receptor beta (Homo sapiens) (UniProt Q92731)
# Test: blockers of coactivator peptide binding to ERβ – biochemical, TR-FRET, ERβ LBD, SRC-1 peptide, primary screen (AID 633);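 note: 0% = receptor plus peptide wells without compound and 100% = peptide-only wells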
# Settings: TR-FRET ER-beta LBD / SRC1-Cy5 peptide binding; at 25.6 µM; stronger effect = higher value; receptor agonist-loaded with 1 µM estradiol
# Estrogen receptor beta (Homo sapiens), sequence (Q92731 whole entry, looked up, the tested form may be a part): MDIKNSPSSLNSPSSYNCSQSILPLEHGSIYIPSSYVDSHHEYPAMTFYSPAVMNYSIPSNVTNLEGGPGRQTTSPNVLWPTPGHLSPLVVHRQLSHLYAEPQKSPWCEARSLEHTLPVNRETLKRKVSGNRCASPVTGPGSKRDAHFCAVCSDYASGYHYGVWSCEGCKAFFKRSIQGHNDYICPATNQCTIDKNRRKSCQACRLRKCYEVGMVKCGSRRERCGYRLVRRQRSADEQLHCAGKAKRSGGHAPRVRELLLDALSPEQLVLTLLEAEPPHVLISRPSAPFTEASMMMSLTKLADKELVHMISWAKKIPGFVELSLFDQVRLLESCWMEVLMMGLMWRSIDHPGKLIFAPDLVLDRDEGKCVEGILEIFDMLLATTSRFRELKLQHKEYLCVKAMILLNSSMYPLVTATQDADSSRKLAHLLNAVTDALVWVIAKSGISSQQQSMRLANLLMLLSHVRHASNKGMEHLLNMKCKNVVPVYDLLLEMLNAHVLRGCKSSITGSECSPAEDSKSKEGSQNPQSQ
row,Structure (SMILES),inhibition
1,CC(c1ccco1)N(C(=O)Nc1ccccc1)C1CCCCC1 (stereo not given),0.39% (inactive)
2,O=C(Nc1nnc(SCc2c(Cl)cccc2Cl)s1)C1CCCO1 (stereo not given),-1.99% (inactive)
3,COc1ccc(CC(=O)Nc2ccc(-c3nnc(-c4ccc(C)cc4)o3)cc2)cc1,15.6% (inactive)
4,Cn1nnnc1SCC(=O)Nc1ccccc1C(=O)NC1CC1,-5.32% (inactive)
5,CCOC(=O)c1[nH]c2ccc(OC)cc2c1NC(=O)CCN1CCN(Cc2ccccc2)CC1,5.39% (inactive)
6,COc1ccc(CCn2c(=N)c(C(=O)NCc3ccco3)cc3c(=O)n4cccc(C)c4nc32)cc1,48.1% (inactive)
7,O=C(CN1CCCCCC1)N1c2ccccc2Sc2ccc(C(F)(F)F)cc21,-7.5% (inactive)
8,CC(C)CNC(=O)CC(c1ccccc1)c1c(O)ccc2ccccc12 (stereo not given),-3.69% (inactive)
9,Brc1ccc(-c2nnc(-c3ccccc3)o2)o1,60.6% [fluorescence artefact?] (active)
10,COc1cc(OC)c(C(=O)NC2CCCCCC2)cc1OC,-3.66% (inactive)
11,Cc1cc(C)c(OCC(=O)N/N=C/c2ccco2)c(C)c1,-10.7% (inactive)
12,CCN(CC)S(=O)(=O)c1ccc2[nH]cc(C(=O)NCCc3ccccc3)c(=O)c2c1,51.1% [fluorescence artefact?] (active)
13,Cn1nc(-c2ccccc2)c(CSc2cccc(Cl)c2)c1Cl,-3.81% (inactive)
14,CCOC(=O)c1sc(C)c2c1NC(C)(c1cccc3ccccc13)NC2=O (stereo not given),14.4% (inactive)
15,COc1ccc(Cc2nnc(NC(=O)Cc3cccs3)s2)cc1,92% (active)
16,Cc1nc2sc(C(c3ccco3)N3CCOCC3)c(O)n2n1 (stereo not given),-29.9% (inactive)
17,O=C(NCc1cn2ccsc2n1)Nc1ccc(Cl)cc1,-3.46% (inactive)
18,CCN1CCc2c(C#N)c(NCc3ccccc3)nc(NCCO)c2C1,-0.53% (inactive)
19,COc1ccc(CCNS(=O)(=O)c2ccc(Cl)s2)cc1OC,-8.93% (inactive)
20,C=C(C)CNC(=S)/N=c1\scc(C)n1CC,77.4% [fluorescence artefact?] (active)

row,Structure (SMILES),inhibition
1,CCOC(=O)c1ccc(COC(=O)CCc2nc(-c3ccccc3)c(-c3ccccc3)o2)cc1,1.8% (inactive)
2,COc1ccc(-c2n[nH]c(C)c2-c2ccc(OC)c(OC)c2)c(O)c1,3.54% (inactive)
3,CCNC(=O)NC(=O)C(C)OC(=O)c1cc(S(=O)(=O)N2CCCCCC2)ccc1OC (stereo not given),-4.07% (inactive)
4,O=c1c2ccccc2nc(CSc2nnnn2-c2ccccc2)n1-c1ccccc1,61.2% [fluorescence artefact?] (active)
5,COc1cccc(NS(=O)(=O)c2ccc3[nH]cc(C(=O)NCCCOC(C)C)c(=O)c3c2)c1,19.5% (inactive)
6,Oc1c(CN2CCN(c3ccc(F)cc3)CC2)cc(Cl)c2cccnc12,1.3% (inactive)
7,Oc1c(Cl)cc(Cl)c(Cl)c1Cc1c(O)c(Cl)cc(Cl)c1Cl,94.6% [fluorescence artefact?] (active)
8,CC1CN(S(=O)(=O)c2ccccc2)C(C)CN1S(=O)(=O)c1ccccc1 (stereo not given),1.26% (inactive)
9,COc1cc(C2CC(=O)c3cnc(NC(C)=O)nc3C2)cc(OC)c1OC (stereo not given),-3.76% (inactive)
10,COc1ccc(C(C#N)Nc2ccccc2C)cc1 (stereo not given),-1.62% (inactive)
11,O=C(CSC1=Nc2ccccc2C2=NC(CC(=O)NCc3ccco3)C(=O)N12)NCc1ccco1 (stereo not given),16.1% (inactive)
12,CCOC(=O)N1CCN(C(c2cccnc2)c2ccc3cccnc3c2O)CC1 (stereo not given),58% [fluorescence artefact?] (active)
13,COC(=O)c1cc2nc(-c3ccccc3)cc(C(F)(F)F)n2n1,-1.27% (inactive)
14,COC(=O)c1ccc(NC(=O)CSc2nnc(-c3ccncc3)n2C)cc1,-13.7% (inactive)
15,O=C(NCc1ccco1)c1cnn2c(C(F)(F)F)cc(-c3ccco3)nc12,5.47% (inactive)
16,C=CCn1c(SCc2c(C(=O)OC)sc(N)c2C(=O)OC)nnc1-c1ccc(Cl)cc1,-3.96% (inactive)
17,C=CCn1c(SCC(=O)/C(C#N)=C(\C)N)nc2sc(C)c(C)c2c1=O,16.2% (inactive)
18,O=C(NCc1ccccn1)c1ccc2nc(-c3ccco3)c(-c3ccco3)nc2c1,93% [fluorescence artefact?] (active)
19,Cc1ccc(SC(=O)COc2ccc(C)c(C)c2)cc1,-2.52% (inactive)
20,O=C(Nc1nccs1)c1cc(S(=O)(=O)N2CCOCC2)c(Cl)cc1Cl,-7.67% (inactive)

row,Structure (SMILES),inhibition
1,COc1ccc(Nc2oc(-c3ccccc3Cl)nc2C#N)cc1,76.6% [fluorescence artefact?] (active)
2,CCC(=O)NC(Nc1nc2ccc(C)cc2s1)(C(=O)OC)C(F)(F)F (stereo not given),9.59% (inactive)
3,CCOc1ccc(-c2nnc(-c3ccco3)o2)cc1,-5.81% (inactive)
4,Oc1ccc(-c2csc(Nc3cccnc3)n2)cc1,2.46% (inactive)
5,CCN1CCN(C(c2cccnc2)c2cc(Cl)c3cccnc3c2O)CC1 (stereo not given),72.4% [fluorescence artefact?] (active)
6,O=C(c1cccnc1NCc1ccccc1)N1CCOCC1,2.12% (inactive)
7,CC1=C(C(=O)Nc2ccccc2)C(c2ccco2)C(C#N)=C(SCC(N)=O)N1 (stereo not given),-2.8% (inactive)
8,CCCCCCc1cc2cc(-c3nnc(-c4cccc(OC)c4)o3)c(=O)oc2cc1O,1.17% (inactive)
9,Cc1ccc2c(c1)N(CC(=O)N(Cc1ccccn1)Cc1ccco1)C(=O)C(C(C)C)O2 (stereo not given),1.63% (inactive)
10,C=CCn1c(SCCOc2ccc(OC)cc2)nnc1C(NC(=O)c1ccc(OC)cc1)C(C)C (stereo not given),6.7% (inactive)
11,COc1ccc(-c2noc(-c3ccc(C)cc3)n2)cc1,-3.86% (inactive)
12,CCOc1ccccc1C(=O)NC1CC2CCCC(C1)N2Cc1ccccc1 (stereo not given),5.21% (inactive)
13,c1ccc(Nc2nc(N3CCOCC3)c3ccccc3n2)cc1,-6.49% (inactive)
14,CCOC(=O)Nc1sc(C(=O)N(C)C)c(C)c1C(=O)OCC,4.28% (inactive)
15,COC(=O)c1[nH]c2ccccc2c1NC(=O)CN1CCCc2ccccc21,58.4% [fluorescence artefact?] (active)
16,CCCCNC(=O)C1(c2ccc(OC)cc2)CCOCC1,39.7% (inactive)
17,CC1CCCC(NC(=O)CN2CCN(Cc3ccc(Cl)cc3)C2=O)C1C (stereo not given),-3.92% (inactive)
18,Oc1ccc(CNc2ccccc2O)cc1,52.5% [fluorescence artefact?] (active)
19,COc1ccc(C2C(C(C)=O)=C(O)C(=O)N2Cc2cccnc2)cc1 (stereo not given),-18.2% (inactive)
20,COC(=O)CSc1nc2c(c(C3CC=CCC3)c1C#N)CCC2 (stereo not given),-2.54% (inactive)
